Experiment [1] has as its target T1, Serine/threonine-protein kinase TBK1 (Homo sapiens) (UniProt Q9UHD2).
T1 sequence (whole entry): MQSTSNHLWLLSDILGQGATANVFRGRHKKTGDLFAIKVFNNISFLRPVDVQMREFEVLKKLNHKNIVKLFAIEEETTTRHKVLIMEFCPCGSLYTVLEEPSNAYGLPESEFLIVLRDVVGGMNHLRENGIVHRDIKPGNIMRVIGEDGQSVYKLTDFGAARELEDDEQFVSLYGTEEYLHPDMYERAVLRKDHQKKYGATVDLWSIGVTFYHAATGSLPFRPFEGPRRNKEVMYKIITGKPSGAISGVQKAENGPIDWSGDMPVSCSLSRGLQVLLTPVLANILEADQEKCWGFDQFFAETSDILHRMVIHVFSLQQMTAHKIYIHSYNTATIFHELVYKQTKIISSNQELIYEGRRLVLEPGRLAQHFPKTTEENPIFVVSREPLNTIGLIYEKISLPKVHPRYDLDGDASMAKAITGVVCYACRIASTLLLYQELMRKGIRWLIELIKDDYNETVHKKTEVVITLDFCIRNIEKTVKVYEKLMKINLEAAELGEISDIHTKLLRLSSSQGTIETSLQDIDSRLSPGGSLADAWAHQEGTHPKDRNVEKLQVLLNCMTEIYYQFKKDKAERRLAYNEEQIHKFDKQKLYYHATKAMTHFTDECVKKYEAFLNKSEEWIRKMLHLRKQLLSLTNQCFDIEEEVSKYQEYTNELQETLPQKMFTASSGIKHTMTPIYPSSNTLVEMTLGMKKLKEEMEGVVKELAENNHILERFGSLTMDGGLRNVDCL
The note with it: at 10 µM.

Experiment [2] deals with T2, TGF-beta receptor type-1 (Homo sapiens) (UniProt P36897).
T2 sequence (whole entry): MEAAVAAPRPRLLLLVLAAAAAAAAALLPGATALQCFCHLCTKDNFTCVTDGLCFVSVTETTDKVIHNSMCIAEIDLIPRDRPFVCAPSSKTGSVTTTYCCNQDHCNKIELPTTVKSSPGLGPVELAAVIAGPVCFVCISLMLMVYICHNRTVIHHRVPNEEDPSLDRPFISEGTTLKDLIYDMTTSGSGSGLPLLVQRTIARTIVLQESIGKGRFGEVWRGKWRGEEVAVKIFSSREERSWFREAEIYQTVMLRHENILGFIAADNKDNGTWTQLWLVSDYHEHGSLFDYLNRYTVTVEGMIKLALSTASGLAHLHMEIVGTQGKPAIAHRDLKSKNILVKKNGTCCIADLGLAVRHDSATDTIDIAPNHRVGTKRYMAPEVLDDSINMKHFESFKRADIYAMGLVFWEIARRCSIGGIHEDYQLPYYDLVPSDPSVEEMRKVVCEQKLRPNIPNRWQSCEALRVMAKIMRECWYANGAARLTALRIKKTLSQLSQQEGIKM
The following applies: at 1 µM.

For experiment [3], the target named is T2, TGF-beta receptor type-1 (Homo sapiens). The note with it: at 10 µM.
Experiment [4] has as its target Insulin-like growth factor 1 receptor (Homo sapiens) (UniProt P08069). The note with it: at 1 µM.
For experiment [5] the target is unchanged. The following applies: at 10 µM.
Experiment [6] deals with T3, Inhibitor of nuclear factor kappa-B kinase subunit alpha (Homo sapiens) (UniProt O15111).
T3 sequence (whole entry): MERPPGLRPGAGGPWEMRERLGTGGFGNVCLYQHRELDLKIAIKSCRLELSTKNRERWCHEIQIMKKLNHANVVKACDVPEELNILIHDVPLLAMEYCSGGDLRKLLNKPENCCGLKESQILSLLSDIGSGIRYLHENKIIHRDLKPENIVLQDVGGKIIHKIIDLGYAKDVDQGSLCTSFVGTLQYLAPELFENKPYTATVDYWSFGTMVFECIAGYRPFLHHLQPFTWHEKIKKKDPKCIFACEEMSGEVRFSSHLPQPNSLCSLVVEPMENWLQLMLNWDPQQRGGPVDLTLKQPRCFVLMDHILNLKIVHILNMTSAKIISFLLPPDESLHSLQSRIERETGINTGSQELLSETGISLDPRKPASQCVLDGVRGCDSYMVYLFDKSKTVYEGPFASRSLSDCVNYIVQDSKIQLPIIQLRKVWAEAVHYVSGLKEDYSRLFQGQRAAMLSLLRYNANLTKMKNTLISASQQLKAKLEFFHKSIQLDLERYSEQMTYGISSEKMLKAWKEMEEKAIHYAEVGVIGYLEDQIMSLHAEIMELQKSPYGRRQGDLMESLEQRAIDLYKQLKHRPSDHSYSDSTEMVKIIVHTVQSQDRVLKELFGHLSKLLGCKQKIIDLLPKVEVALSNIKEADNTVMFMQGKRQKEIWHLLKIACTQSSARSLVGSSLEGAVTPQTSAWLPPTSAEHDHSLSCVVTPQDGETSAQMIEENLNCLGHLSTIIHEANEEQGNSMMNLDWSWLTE
The note with it: at 1 µM.

Experiment [7] has as its target T3, Inhibitor of nuclear factor kappa-B kinase subunit alpha (Homo sapiens). The note with it: at 10 µM.
The target in experiment [8] is T4, Inhibitor of nuclear factor kappa-B kinase subunit beta (Homo sapiens) (UniProt O14920).
T4 sequence (whole entry): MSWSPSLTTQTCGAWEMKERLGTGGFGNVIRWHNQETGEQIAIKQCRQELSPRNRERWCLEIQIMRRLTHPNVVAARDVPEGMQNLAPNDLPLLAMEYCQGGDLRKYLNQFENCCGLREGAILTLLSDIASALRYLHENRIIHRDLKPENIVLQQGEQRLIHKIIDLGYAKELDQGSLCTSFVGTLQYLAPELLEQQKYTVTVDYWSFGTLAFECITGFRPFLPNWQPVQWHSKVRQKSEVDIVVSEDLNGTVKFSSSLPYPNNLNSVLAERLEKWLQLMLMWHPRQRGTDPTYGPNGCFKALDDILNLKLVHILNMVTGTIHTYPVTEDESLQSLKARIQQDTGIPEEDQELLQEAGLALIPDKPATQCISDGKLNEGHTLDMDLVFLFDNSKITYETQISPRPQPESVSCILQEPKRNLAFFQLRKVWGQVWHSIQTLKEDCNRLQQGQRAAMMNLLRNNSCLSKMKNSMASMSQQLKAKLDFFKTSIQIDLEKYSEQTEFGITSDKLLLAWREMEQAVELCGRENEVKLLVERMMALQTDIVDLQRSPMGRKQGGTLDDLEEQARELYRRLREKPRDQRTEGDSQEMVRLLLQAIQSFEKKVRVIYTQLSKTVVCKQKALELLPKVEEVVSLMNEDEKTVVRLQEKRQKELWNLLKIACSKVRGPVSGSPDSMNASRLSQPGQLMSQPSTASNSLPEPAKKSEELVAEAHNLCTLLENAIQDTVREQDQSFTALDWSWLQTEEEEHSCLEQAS
The note with it: at 1 µM.

In experiment [9] the target is T4, Inhibitor of nuclear factor kappa-B kinase subunit beta (Homo sapiens). The note with it: at 10 µM.
Experiment [10] concerns the target Insulin receptor (Homo sapiens) (UniProt P06213). The note with it: at 1 µM.

For one molecule, residual activity results are on record in ChEMBL document CHEMBL2218924, “A broad activity screen in support of a chemogenomic map for kinase signalling research and drug discovery” (Biochem J, 2013).

Sequence of Insulin-like growth factor 1 receptor (Homo sapiens) (P08069 31-736 limits assumed): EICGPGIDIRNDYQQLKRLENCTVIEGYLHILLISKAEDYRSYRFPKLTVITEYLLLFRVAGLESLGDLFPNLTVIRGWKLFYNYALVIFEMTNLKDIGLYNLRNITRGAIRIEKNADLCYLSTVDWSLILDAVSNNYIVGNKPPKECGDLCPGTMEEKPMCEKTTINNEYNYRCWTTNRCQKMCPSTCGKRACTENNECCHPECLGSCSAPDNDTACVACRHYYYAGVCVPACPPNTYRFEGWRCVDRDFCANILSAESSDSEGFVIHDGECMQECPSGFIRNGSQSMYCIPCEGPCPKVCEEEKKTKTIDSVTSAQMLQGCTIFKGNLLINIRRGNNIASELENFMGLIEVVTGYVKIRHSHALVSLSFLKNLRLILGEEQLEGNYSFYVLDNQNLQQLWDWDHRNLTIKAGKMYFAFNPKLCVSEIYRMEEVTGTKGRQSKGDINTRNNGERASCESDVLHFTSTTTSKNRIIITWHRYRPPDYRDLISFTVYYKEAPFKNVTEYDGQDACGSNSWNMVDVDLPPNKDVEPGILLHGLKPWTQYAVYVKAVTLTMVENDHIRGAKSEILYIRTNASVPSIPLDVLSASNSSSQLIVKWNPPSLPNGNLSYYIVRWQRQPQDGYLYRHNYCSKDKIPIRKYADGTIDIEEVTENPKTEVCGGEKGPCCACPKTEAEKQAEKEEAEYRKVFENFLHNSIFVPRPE
Sequence of Insulin-like growth factor 1 receptor (Homo sapiens) (P08069 741-1367 limits assumed): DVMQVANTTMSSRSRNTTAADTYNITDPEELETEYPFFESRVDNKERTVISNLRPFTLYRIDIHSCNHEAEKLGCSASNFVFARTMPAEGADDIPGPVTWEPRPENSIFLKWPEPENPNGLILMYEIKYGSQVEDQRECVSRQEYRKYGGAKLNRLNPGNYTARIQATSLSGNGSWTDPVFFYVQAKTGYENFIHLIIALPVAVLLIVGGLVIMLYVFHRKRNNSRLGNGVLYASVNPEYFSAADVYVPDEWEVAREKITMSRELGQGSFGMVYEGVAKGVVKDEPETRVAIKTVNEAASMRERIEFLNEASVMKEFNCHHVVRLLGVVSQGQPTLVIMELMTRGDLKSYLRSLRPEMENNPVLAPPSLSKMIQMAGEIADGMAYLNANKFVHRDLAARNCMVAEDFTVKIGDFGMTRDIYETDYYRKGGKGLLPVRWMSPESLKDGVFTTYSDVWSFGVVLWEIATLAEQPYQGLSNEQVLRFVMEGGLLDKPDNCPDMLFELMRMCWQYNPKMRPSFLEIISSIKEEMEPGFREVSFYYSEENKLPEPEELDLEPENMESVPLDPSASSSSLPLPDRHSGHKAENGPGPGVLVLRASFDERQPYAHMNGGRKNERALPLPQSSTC
Sequence of Insulin receptor (Homo sapiens) (P06213 28-758 limits assumed): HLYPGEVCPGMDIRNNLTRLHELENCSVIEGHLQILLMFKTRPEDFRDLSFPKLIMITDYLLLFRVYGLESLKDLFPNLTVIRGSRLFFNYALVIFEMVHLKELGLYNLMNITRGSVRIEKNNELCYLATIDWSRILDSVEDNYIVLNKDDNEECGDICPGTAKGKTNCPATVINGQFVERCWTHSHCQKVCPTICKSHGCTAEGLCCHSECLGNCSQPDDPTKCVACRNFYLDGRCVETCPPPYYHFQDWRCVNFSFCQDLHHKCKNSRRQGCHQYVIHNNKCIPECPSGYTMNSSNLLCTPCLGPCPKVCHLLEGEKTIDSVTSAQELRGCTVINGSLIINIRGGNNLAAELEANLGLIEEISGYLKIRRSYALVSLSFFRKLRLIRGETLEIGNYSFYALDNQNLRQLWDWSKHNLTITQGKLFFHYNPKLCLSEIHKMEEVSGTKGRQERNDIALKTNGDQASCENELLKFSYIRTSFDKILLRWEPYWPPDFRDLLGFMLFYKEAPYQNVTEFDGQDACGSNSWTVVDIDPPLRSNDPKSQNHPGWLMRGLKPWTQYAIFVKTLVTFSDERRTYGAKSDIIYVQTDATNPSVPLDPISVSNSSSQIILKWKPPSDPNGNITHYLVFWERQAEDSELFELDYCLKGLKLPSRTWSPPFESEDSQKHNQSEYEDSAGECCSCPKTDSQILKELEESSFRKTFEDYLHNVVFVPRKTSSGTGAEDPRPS
Sequence of Insulin receptor (Homo sapiens) (P06213 763-1382 limits assumed): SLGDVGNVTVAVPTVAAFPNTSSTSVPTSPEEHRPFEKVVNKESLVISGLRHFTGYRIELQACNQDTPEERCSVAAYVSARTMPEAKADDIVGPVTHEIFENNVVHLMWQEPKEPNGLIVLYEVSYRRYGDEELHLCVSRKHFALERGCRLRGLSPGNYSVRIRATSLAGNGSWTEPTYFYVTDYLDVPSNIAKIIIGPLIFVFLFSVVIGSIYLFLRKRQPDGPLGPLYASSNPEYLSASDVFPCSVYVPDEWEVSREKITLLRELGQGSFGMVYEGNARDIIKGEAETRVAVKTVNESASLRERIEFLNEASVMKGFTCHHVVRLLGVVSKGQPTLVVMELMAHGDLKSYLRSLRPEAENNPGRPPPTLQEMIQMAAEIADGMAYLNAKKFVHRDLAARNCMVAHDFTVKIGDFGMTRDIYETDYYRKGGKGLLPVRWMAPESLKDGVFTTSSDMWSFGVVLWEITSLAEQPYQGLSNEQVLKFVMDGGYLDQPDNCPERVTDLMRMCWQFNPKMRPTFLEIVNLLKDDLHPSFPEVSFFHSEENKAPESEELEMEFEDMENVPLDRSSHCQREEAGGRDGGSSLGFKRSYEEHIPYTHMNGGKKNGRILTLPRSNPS

In the case of `COc1ccc(CNc2nc(N(CCO)CCO)nc3c2ncn3C(C)C)cc1`, the residual activity (usually the signal under treatment as a percentage of the control signal) was determined as 55% in [1]; 88% in experiment [2]; 74% in [3]; 94% in experiment [4]; 88% in experiment [5]; 101% in [6]. Moreover, the residual activity in experiment [7] turned out to be 102%; in [8] it was 112%; in experiment [9] it was 99%; in [10], 99%.
